Source: article PMC7862700, “An all-to-all approach to the identification of sequence-specific readers for epigenetic DNA modifications on cytosine”

Key:
Experiment in all cases: DAPPL (digital affinity profiling via proximity ligation, sequencing); 10 mM Tris-HCl pH 7.5, 50 mM NaCl, 1 mM DTT, 4% glycerol, room temperature, 30 min; GST-TFs on glutathione beads, 16-mer random dsDNA library, 0.1% formaldehyde crosslink after washing; high values mean tight binding
Details in all cases: protein: recombinant; tags: N-terminal GST; dsDNA, one strand shown
[1] = target: ETV1 (Homo sapiens, UniProt P50549 1-477)
Summary of the method: (§1)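 In yeast, human transcription factors were expressed with a GST fusion, then pulled down on glutathione beads and given DNA barcodes. Pooled with a tag-only sample, they were exposed to 200 nmole of a 16-mer random double-stranded DNA library (Tris/NaCl/DTT/glycerol buffer, room temperature, 30 min), washed, crosslinked with 0.1% formaldehyde, proximity-ligated using BsaI/T4 ligase for 1 h at 37 °C, PCR-amplified and read on an Illumina NextSeq500. Each hexamer's frequency of reads for a factor, divided by the matching frequency for the tag-only sample, gives the binding signal.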

[2] = target: T1, ERF (Homo sapiens, UniProt P50548 1-548)
T1 sequence: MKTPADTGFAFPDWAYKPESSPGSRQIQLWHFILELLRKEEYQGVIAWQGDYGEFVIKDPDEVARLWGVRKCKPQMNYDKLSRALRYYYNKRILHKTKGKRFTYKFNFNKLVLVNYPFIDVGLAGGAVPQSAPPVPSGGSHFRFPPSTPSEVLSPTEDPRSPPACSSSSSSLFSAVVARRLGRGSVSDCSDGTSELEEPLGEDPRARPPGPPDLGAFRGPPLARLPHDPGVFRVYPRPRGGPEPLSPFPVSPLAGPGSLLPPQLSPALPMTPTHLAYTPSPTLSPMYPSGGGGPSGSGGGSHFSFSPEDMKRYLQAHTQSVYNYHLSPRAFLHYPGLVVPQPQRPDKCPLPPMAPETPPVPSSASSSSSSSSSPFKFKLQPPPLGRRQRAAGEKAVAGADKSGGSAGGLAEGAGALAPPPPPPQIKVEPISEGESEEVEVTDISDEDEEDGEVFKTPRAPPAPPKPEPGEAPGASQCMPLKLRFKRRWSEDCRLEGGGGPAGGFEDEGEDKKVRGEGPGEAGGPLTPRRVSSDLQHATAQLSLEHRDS
Summary of the method: as §1

[3] = target: T2, ETV3L (Homo sapiens, UniProt Q6ZN32 1-361)
T2 sequence: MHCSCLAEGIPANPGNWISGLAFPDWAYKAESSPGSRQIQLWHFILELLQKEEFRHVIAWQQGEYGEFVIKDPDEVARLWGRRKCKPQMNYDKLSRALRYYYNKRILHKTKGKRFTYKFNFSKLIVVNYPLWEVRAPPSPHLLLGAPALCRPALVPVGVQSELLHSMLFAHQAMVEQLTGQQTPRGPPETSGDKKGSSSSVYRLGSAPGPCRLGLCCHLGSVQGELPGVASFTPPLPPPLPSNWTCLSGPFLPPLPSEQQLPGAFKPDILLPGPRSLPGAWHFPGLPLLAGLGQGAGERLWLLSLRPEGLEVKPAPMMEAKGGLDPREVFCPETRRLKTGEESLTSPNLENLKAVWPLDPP
Summary of the method: as §1

[4] = target: T3, ETS2 (Homo sapiens, UniProt P15036 1-469)
T3 sequence: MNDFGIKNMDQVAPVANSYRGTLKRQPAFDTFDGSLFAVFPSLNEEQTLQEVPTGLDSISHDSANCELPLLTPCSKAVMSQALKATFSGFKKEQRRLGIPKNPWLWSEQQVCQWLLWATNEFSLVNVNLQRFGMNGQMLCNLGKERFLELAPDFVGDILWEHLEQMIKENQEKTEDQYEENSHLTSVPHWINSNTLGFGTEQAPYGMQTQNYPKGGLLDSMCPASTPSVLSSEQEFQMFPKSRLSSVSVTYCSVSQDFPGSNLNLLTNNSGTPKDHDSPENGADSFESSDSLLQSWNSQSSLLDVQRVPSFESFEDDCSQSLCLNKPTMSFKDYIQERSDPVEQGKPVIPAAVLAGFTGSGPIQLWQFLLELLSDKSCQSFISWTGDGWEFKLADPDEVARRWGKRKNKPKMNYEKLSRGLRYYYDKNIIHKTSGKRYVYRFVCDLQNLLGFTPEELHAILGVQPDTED
Summary of the method: as §1

[5] = target: T4, SPDEF (Homo sapiens, UniProt O95238 1-335)
T4 sequence: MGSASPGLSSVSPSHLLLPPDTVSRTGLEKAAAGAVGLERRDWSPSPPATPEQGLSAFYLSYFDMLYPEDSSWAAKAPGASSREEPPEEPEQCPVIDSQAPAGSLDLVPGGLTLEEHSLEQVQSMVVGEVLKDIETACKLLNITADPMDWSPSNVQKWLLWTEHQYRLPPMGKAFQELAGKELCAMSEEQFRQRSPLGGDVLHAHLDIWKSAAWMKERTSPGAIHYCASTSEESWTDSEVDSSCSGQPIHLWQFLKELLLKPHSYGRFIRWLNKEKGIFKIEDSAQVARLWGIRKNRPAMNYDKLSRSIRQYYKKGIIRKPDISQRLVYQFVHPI
Summary of the method: as §1

[6] = target: T5, ETV7 (Homo sapiens, UniProt Q9Y603 1-341)
T5 sequence: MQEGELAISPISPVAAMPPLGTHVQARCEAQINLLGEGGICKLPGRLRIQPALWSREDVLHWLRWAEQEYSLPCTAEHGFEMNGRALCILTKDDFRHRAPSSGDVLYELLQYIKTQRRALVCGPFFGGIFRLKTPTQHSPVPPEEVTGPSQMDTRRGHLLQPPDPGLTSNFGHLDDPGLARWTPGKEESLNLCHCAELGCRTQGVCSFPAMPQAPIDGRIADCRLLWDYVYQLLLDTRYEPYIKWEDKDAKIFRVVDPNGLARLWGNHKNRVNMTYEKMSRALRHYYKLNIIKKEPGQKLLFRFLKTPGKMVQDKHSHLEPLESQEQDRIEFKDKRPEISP
Summary of the method: as §1

[7] = target: T6, ELF5 (Homo sapiens, UniProt Q9UKW6-2 1-255)
T6 sequence: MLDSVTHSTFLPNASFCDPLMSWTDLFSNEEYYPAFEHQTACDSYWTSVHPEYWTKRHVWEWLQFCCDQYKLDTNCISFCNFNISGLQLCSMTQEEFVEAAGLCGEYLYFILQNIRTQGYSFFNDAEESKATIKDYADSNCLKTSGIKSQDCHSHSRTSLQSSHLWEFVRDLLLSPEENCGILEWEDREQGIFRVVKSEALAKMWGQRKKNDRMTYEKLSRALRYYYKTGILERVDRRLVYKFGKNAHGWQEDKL
Summary of the method: as §1

[8] = target: T7, ETV3 (Homo sapiens, UniProt P41162-2 1-143)
T7 sequence: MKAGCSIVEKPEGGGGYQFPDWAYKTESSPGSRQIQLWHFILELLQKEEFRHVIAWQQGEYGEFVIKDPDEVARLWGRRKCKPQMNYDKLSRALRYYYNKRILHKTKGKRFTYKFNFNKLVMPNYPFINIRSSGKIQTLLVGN
Summary of the method: as §1

[9] = target: ETV6 (Homo sapiens, UniProt P41212 1-452)
Summary of the method: as §1

Sequence of ETV6 (P41212 whole entry): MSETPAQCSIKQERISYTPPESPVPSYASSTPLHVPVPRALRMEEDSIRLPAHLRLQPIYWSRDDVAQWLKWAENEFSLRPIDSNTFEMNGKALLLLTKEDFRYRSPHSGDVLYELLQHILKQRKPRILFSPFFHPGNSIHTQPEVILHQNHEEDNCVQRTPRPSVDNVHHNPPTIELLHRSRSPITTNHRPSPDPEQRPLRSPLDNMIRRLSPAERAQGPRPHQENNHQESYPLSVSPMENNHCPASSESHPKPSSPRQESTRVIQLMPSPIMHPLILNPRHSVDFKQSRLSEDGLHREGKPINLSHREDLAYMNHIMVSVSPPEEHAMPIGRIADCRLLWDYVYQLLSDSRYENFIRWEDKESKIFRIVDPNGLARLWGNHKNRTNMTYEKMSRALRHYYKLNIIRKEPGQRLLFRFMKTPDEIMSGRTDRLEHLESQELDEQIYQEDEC
Sequence of ETV1 (P50549 whole entry, the tested form may be a part): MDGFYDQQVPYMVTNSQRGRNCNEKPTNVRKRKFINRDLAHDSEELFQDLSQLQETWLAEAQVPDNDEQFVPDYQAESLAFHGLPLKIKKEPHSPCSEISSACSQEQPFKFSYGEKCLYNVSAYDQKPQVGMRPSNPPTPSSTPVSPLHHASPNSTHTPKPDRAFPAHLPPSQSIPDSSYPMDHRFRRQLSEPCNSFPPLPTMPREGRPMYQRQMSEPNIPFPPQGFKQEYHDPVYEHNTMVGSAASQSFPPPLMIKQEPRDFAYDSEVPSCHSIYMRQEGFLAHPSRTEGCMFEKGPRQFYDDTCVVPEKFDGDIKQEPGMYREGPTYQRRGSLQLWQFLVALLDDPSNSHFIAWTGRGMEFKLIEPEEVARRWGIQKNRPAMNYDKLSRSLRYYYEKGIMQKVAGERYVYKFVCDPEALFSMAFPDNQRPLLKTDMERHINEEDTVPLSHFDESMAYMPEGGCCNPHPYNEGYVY

For CACGTA, the binding signal [1] was 1.14 fold enrichment (6-mer frequency, TF over GST control), the binding signal [2] was 1.19 fold enrichment (6-mer frequency, TF over GST control) and the binding signal [3] was 1.17 fold enrichment (6-mer frequency, TF over GST control). The binding signal [4] was 1.14 fold enrichment (6-mer frequency, TF over GST control), the binding signal [5] was 1.15 fold enrichment (6-mer frequency, TF over GST control) and the binding signal [6] was 1.18 fold enrichment (6-mer frequency, TF over GST control). For the same sequence, the binding signal [7] was 1.15 fold enrichment (6-mer frequency, TF over GST control), the binding signal [8] was 1.16 fold enrichment (6-mer frequency, TF over GST control) and the binding signal [9] was 1.11 fold enrichment (6-mer frequency, TF over GST control).
